Source: PubChem BioAssay (NCATS)
Records with an inconclusive call do not appear. A call without a number means that no potency is given here. Calls of active or inactive are those of the source. The call rests on the fitted dose curve; in most records, active means well fitted curve in the direction sought with a large enough effect; inconclusive means small, poorly fitted or top-dose-only effect, or another doubt; inactive means no such curve, though single readings can be large; an effect the other way counts as inactive or inconclusive.

What was measured:
[1] = Cellular Toxicity (caspase-3) HepG2 (AID 654);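 further: cells exposed to compound for 16 hours before reading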
Summary of the method: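 qHTS, HepG2, 1500 cells/well, complete medium; cpd 16 h 37 °C; Caspase-Glo 3/7, 20 min RT; lum. Norm: DMSO vs 100 uM tamoxifen; AC50 Hill fit.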

[2] = Cellular Toxicity (caspase-3) Jurkat (AID 655);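 further: cells exposed to compound for 16 h at 37 °C before reading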
Summary of the method: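 Jurkat cells (5000/well) in complete medium were treated with compounds for 16 hr at 37 °C, then Caspase-Glo 3/7 luminescence was read after 20 min at room temperature. Data normalized to DMSO (basal) and 100 uM tamoxifen (100%); AC50 from Hill fit.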

[3] = Cellular Toxicity (caspase-3) HUV-EC-C (AID 656)
Summary of the method: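 HUV-EC-C endothelial cells, 1000/well, were pre-incubated 5 hr at 37°C, then exposed to compounds for 16 hr at 37°C. Caspase-Glo 3/7 luminescence was read after 20 min at room temperature. AC50 came from Hill fits, normalized to DMSO and 100 uM tamoxifen.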

[4] = Cellular Toxicity (caspase-3) SHSY5Y (AID 657)
Summary of the method: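 SH-SY5Y human neuroblastoma cells (1500/well) were treated with compounds for 16 h at 37 °C, then Caspase-Glo 3/7 luminescence was read after 1 h at room temperature. Data normalized to DMSO and 10 uM staurosporine; AC50 from Hill fits.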

[5] = Cellular Toxicity (caspase-3) BJ (AID 658)
Summary of the method: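 Readout: Caspase-Glo 3/7 luminescence increase in BJ cells after 16 hr treatment at 37 °C. Staurosporine and tamoxifen served as positive controls; AC50 values came from Hill modelling of data normalized to DMSO and 10 uM staurosporine.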

[6] = Cellular Toxicity (caspase-3) MRC-5 (AID 659)
Summary of the method: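 Concentration-dependent caspase 3/7 activation is measured in human normal lung fibroblasts (MRC-5) following 16-hour treatment. AC50 values come from standard Hill-equation modeling of luminescence normalized to DMSO and 10 uM staurosporine.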

[7] = Cellular Toxicity (caspase-3) Mesangial (AID 660);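 further: combined caspase 3 and 7 activity read by Caspase-Glo luminescence; cells exposed to compound for 16 h before the caspase read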
Summary of the method: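 Concentration-response qHTS: compound-induced rise in caspase 3/7 luminescence in human mesangial cells after 16 h, normalized to DMSO and 100 uM tamoxifen controls.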

[8] = Cellular Toxicity (caspase-3) SK-N-SH (AID 661)
Summary of the method: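 Caspase 3/7 activation is measured as a luminescence increase from aminoluciferin released by substrate cleavage in SK-N-SH cells after 16 hr compound treatment; values are AC50 from concentration-response curves.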

[9] = Cellular Toxicity (caspase-3) H-4-II-E (AID 663);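 further: cells exposed to compound for 16 hr before readout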
Summary of the method: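 Apoptosis induction is scored as increased luminescence from caspase 3/7 substrate cleavage in rat hepatoma H-4-II-E cells exposed to compound for 16 hr. Activity is scaled between DMSO and 100 uM tamoxifen.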

[10] = Cellular Toxicity (caspase-3) Hek293 (AID 664);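 further: cells exposed to compound for 16 h at 37 °C before readout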
Summary of the method: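 Activation of caspase-3/7 is measured as increased luminescence from cleaved peptide-aminoluciferin substrate in HEK293 cells treated 16 hours at 37 °C. AC50 values come from Hill-equation fits of concentration-response data.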

[11] = Cellular Toxicity (caspase-3) NIH 3T3 (AID 666);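 further: caspase signal read after 16 h compound exposure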
Summary of the method: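 Concentration-response qHTS in NIH 3T3 mouse fibroblasts scores caspase-3/7 activation as rising luminescence after 16 hr compound exposure. Signals are scaled between DMSO-only and 100 uM tamoxifen.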

[12] = Cellular Toxicity (caspase-3) Renal Proximal Tubule (AID 667);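 further: cells exposed to compound for 16 hours at 37 °C before detection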
Summary of the method: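 Primary rat proximal tubule cells, 1000/well, 5 h plating at 37 °C, then compound 16 h at 37 °C. Caspase-Glo 3/7 reagent, 1 h RT, luminescence. Normalized to DMSO (basal) and 10 uM staurosporine (100%); Hill-fit AC50.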

[13] = target: Cytochrome P450 3A4 (Homo sapiens) (UniProt P08684); test: qHTS Assay for Inhibitors and Substrates of Cytochrome P450 3A4 (AID 884); further: nearly all actives have a fitted effect of over 50% in size; further: potency means the concentration at half of the fitted maximal effect
Sequence of Cytochrome P450 3A4 (Homo sapiens) (P08684 whole entry, looked up): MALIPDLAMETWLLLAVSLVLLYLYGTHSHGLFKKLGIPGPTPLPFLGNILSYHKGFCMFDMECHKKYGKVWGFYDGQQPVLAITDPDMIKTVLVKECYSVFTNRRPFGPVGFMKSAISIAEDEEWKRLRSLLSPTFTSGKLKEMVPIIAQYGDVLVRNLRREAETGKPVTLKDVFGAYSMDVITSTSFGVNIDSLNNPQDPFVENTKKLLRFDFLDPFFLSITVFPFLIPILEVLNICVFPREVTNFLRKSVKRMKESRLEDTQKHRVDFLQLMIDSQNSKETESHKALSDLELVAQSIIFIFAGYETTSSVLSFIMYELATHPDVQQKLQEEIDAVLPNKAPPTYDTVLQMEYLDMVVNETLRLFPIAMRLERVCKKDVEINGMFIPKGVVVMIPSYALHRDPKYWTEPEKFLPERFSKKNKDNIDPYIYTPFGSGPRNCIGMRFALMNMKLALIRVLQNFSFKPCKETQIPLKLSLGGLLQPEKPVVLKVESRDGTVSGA
Summary of the method: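 20 nM human CYP3A4 with 25 uM Luciferin-PPXE (at KM) in 200 mM KPO4, preincubated 10 min with compound; NADPH regeneration started a 60 min RT reaction. Luciferin detected by luminescence, normalized to 57 uM ketoconazole as full inhibition.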

[14] = target: Cytochrome P450 2C9 (Homo sapiens) (UniProt P11712); test: qHTS Assay for Inhibitors and Substrates of Cytochrome P450 2C9 (AID 883); further: nearly all actives have a fitted effect of over 60% in size; further: potency means the concentration at half of the fitted maximal effect
Sequence of Cytochrome P450 2C9 (Homo sapiens) (P11712 whole entry, looked up): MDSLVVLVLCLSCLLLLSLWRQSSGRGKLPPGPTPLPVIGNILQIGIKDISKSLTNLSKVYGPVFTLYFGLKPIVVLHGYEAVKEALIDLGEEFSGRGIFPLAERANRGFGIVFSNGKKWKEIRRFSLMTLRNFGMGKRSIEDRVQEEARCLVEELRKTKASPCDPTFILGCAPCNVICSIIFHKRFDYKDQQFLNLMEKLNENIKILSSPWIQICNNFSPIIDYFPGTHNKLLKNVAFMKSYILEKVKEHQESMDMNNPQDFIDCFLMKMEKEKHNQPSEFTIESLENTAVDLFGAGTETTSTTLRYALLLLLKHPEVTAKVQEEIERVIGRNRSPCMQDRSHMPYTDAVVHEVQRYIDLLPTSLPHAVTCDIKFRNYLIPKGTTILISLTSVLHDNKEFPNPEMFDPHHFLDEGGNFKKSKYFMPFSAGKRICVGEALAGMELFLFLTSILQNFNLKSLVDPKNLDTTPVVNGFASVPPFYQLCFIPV
Summary of the method: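 Inhibition of CYP2C9 is scored as loss of luminescence, with 57uM sulphaphenazole defining 100% inhibition. Substrate Luciferin-H is used at 100uM, equal to its KM; enzyme at 10nM in 25mM KPO4, 60 min at 37C with NADPH regeneration.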

[15] = target: Cytochrome P450 3A4 (Homo sapiens) (UniProt P08684); test: qHTS Assay for Activators of Cytochrome P450 3A4 (AID 885); further: nearly all actives have a fitted effect of over 65% in size
Summary of the method: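 Steps: enzyme/substrate mix dispensed; compound added, 10 min RT; NADPH regeneration solution added, 60 min RT; luciferin detection buffer stops reaction; 20 min later luminescence measured.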

[16] = target: Cytochrome P450 2D6 (Homo sapiens) (UniProt P10635); test: qHTS Assay for Inhibitors and Substrates of Cytochrome P450 2D6 (AID 891);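 further: luciferin methyl ether substrate demethylated by CYP2D6 with NADPH regeneration; nearly all actives have a fitted effect of over 60% in size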
Sequence of Cytochrome P450 2D6 (Homo sapiens) (P10635 whole entry, looked up): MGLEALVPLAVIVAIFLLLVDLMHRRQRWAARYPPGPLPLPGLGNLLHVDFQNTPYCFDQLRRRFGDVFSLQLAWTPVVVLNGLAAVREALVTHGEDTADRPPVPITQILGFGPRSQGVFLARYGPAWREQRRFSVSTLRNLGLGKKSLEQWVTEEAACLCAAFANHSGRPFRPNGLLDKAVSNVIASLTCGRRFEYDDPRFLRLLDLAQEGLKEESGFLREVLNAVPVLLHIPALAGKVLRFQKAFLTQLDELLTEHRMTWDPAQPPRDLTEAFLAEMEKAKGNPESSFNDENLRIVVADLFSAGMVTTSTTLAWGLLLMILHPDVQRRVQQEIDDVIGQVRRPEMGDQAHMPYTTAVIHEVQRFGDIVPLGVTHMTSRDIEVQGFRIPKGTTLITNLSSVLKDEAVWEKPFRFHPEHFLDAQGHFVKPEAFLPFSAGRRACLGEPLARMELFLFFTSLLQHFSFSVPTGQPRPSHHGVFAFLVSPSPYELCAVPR
Summary of the method: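 Human CYP2D6 (5 nM) with 30 uM Luciferin-ME EGE (at Km) in 100 mM KPO4, compound preincubated 10 min, then NADPH regeneration system for 60 min at room temperature. Luciferin read by luminescence; normalized to 1.43 uM quinidine.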

[17] = target: Cytochrome P450 2C19 (Homo sapiens) (UniProt P33261); test: qHTS Assay for Inhibitors and Substrates of Cytochrome P450 2C19 (AID 899); further: nearly all actives have a fitted effect of over 60% in size
Sequence of Cytochrome P450 2C19 (Homo sapiens) (P33261 whole entry, looked up): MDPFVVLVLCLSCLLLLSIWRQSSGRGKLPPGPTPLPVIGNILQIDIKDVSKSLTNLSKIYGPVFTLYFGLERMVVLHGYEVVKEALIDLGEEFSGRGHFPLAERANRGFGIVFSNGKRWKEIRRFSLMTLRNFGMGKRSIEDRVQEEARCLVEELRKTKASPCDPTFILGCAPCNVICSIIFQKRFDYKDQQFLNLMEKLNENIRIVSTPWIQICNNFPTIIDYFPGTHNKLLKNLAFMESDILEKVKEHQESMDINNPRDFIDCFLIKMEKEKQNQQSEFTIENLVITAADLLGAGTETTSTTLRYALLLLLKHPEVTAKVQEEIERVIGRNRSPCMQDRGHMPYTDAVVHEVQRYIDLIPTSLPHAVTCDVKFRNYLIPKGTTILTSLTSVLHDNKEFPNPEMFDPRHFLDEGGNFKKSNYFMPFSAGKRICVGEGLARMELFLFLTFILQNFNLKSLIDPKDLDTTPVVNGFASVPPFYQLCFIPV
Summary of the method: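 5nM enzyme + 10uM Luciferin-H EGE (=KM), 50mM KPO4; cpd pin-transferred, 10 min 37C; NADPH regen, 60 min 37C; stopped w/ luciferin detection reagent, 20 min; luminescence. Normalized to 57uM ketoconazole (AC100).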

[18] = Confirmation and Secondary Assay for Modulators of Hemoglobin Beta Chain Splicing at IVS2 654 locus (AID 910);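 further: HeLa cells stably carrying EGFP split by mutant beta-globin IVS2-654 intron; per-well total GFP intensity by laser scanning cytometry after 2-day treatment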
Summary of the method: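 Readout: per-well total peak green fluorescence (488 nm ex, 500–520 nm em) from objects 5–250 µm, reflecting correct splicing of an EGFP-654 reporter. Compounds were applied for 2 days at 37 °C to overnight-plated HeLa EGFP-654 cells; controls were DMSO and 500 nM IVS2-654 PNA.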

SMILES | outcome [1] | outcome [2] | outcome [3] | outcome [4] | outcome [5] | outcome [6] | outcome [7] | outcome [8] | outcome [9] | outcome [10] | outcome [11] | outcome [12] | Potency [13] | Potency [14] | outcome [15] | Potency [16] | Potency [17] | Potency [18]
O=[N+]([O-])c1cc([N+](=O)[O-])c2ccccc2c1 | inactive | inactive | inactive | inactive | inactive | inactive | inactive | inactive | inactive | inactive | inactive | inactive | inactive |  |  |  |  | 
O=C(O)COc1ccccc1 | inactive | inactive | inactive | inactive | inactive | inactive | inactive | inactive | inactive | inactive | inactive | inactive | inactive |  |  |  |  | 
OCCCBr | inactive | inactive | inactive | inactive | inactive | inactive | inactive | inactive | inactive | inactive | inactive | inactive | inactive |  |  |  |  | 
CCCCc1ccc(C(=O)O)nc1 |  |  |  |  |  |  |  |  |  |  |  |  | inactive | inactive | inactive | inactive | inactive | 
O=S(=O)(c1ccc(Cl)cc1)c1ccc(Cl)cc1 | inactive | inactive | inactive | inactive | inactive | inactive | inactive | inactive | inactive | inactive | inactive | inactive |  |  | inactive |  |  | 
CC(C)c1ccc2c(c1)c(SC(C)(C)C)c(CC(C)(C)C(=O)O)n2Cc1ccc(Cl)cc1 |  |  |  |  |  |  |  |  |  |  |  |  |  | 6.31 µM (active) | inactive |  |  | 
Cc1nccc2c1[nH]c1ccccc12 |  |  |  |  |  |  |  |  |  |  |  |  | 3.98 µM (active) | inactive | inactive |  | inactive | inactive
CN(C)NC(=O)CCC(=O)O | inactive | inactive | inactive | inactive | inactive | inactive | inactive | inactive | inactive | inactive | inactive | inactive | inactive |  |  |  |  | 
COc1ccc(C(c2ccc(OC)cc2)C(Cl)(Cl)Cl)cc1 | inactive | inactive | inactive | inactive | inactive | inactive | inactive | inactive | inactive | inactive | inactive | inactive | inactive |  |  |  |  | inactive
C=CC(=O)NCNC(=O)C=C | inactive | inactive | inactive | inactive | inactive | inactive | inactive | inactive | inactive | inactive | inactive | inactive | inactive |  |  |  |  | 
